Drawing on PubChem BioAssay (NCATS), this text covers Potency and outcome for 13 compounds.

Test [1] in a line: S16 Schwann cell PMP22 intronic element firefly luciferase assay (AID 624032). Further: nearly all actives have a fitted effect of over 30% in size. Further: potency means the concentration at half of the fitted maximal effect. The essentials:
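Rat S16 Schwann cells stably carrying a PMP22 intronic element-driven Fluc reporter were seeded overnight, then exposed to compounds for 24 h at 37 °C. Luminescence was normalized to PTC124 (positive control) and DMSO (0% activity).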

Test [2] can be described thus: S16 Schwann cell PMP22 intronic element beta-lactamase assay (AID 624044; calls by dose curve; further: nearly all actives have a fitted effect of over 15% in size). Put shortly:
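Beta-lactamase reporter under a PMP22 intronic regulatory element in stable S16 rat Schwann cells; 24 h compound exposure. 460 nm blue signal normalized between DMSO (0%) and potassium clavulanate, with 535 nm FRET tracking viability; curves classed by r2 and response.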

Another test deals with 3D7. Kind of test: qHTS profiling for inhibitors of Plasmodium falciparum proliferation (AID 504749). Further: nearly all actives have a fitted effect of over 60% in size. Further: potency means the concentration at half of the fitted maximal effect. As to conditions: P. falciparum in erythrocytes, SYBR Green DNA, 72 h; series mostly up to 12.8 µM. Put shortly: (§1)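 Fluorescence of SYBR Green-bound parasite DNA, read at 485/535 nm, served as the growth measure. Infected erythrocytes were cultured with compound 72 h; artemisinin (0.29 uM) and DMSO wells defined the normalization range.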
(In general: qHTS replaces the single test concentration by a dilution series.)

The test system of another test is 7G8. The test is described as above. To be noted: P. falciparum in erythrocytes, SYBR Green DNA, 72 h; series mostly up to 12.8 µM. Put shortly: as §1
A further test deals with ATS95. The description is as above. As to conditions: P. falciparum in erythrocytes, SYBR Green DNA, 72 h; series mostly up to 12.8 µM. Put shortly: as §1
A further test deals with CP192. The test is described as above. As to conditions: P. falciparum in erythrocytes, SYBR Green DNA, 72 h; series mostly up to 28.7 µM. Put shortly: as §1
For another test, the system named is CP194. Described as above. As to conditions: P. falciparum in erythrocytes, SYBR Green DNA, 72 h; series mostly up to 12.8 µM. Put shortly:
as §1

The next test deals with CP203. The description is as above. As to conditions: P. falciparum in erythrocytes, SYBR Green DNA, 72 h; series mostly up to 12.8 µM. The essentials:
as §1

For the next test, the system named is CP215. Described as above. As to conditions: P. falciparum in erythrocytes, SYBR Green DNA, 72 h; series mostly up to 28.7 µM. The essentials: as §1
The next test deals with CP260. The test is described as above. To be noted: P. falciparum in erythrocytes, SYBR Green DNA, 72 h; series mostly up to 12.8 µM. The essentials: as §1
The subject of the next test is CP266. The description is as above. As to conditions: P. falciparum in erythrocytes, SYBR Green DNA, 72 h; series mostly up to 28.7 µM. The essentials:
as §1

For a further test, the system named is CP268. The description is as above. To be noted: P. falciparum in erythrocytes, SYBR Green DNA, 72 h; series mostly up to 12.8 µM. Put shortly: as §1
The subject of the next test is CP297. Described as above. As to conditions: P. falciparum in erythrocytes, SYBR Green DNA, 72 h; series mostly up to 12.8 µM. The essentials: as §1
The next test relates to DIV14. The test is described as above. As to conditions: P. falciparum in erythrocytes, SYBR Green DNA, 72 h; series mostly up to 12.8 µM. Put shortly: as §1
A further test deals with DIV17. Described as above. To be noted: P. falciparum in erythrocytes, SYBR Green DNA, 72 h; series mostly up to 12.8 µM. Put shortly:
as §1

The next test has as its system GB4. The description is as above. As to conditions: P. falciparum in erythrocytes, SYBR Green DNA, 72 h; series mostly up to 12.8 µM. Put shortly:
as §1

A further test relates to ICS. Described as above. As to conditions: P. falciparum in erythrocytes, SYBR Green DNA, 72 h; series mostly up to 12.8 µM. The essentials: as §1
In another test the test system is PAD. The test is described as above. As to conditions: P. falciparum in erythrocytes, SYBR Green DNA, 72 h; series mostly up to 12.8 µM. The essentials:
as §1

A further test deals with TAB109. The description is as above. To be noted: P. falciparum in erythrocytes, SYBR Green DNA, 72 h; series mostly up to 12.8 µM. The essentials: as §1
The subject of another test is W2. The test is described as above. To be noted: P. falciparum in erythrocytes, SYBR Green DNA, 72 h; series mostly up to 12.8 µM. Put shortly:
as §1

Records with an inconclusive call do not appear. Activity calls are given as the source filed them. Unless noted, the call rests on the fitted dose curve; in most records, active means well fitted curve in the direction sought with a large enough effect; inconclusive means small, poorly fitted or top-dose-only effect, or another doubt; inactive means no such curve, though single readings can be large; an effect the other way counts as inactive or inconclusive.

For the compound `COc1c(O)cc2c(c1O)[C@@H]1O[C@@H](CO)[C@@H](O)[C@@H](O)[C@@H]1OC2=O`, the Potency entry (in test [1]; in the test with 3D7; in the test with 7G8; with ATS95; in the test on CP192; in the test on CP194) was “inactive” in each case. The Potency entry with CP203, with CP215, in the test with CP260, in the test with CP266, with CP268 and with CP297 was “inactive” in each case. Besides, the Potency entry with DIV14, in the test on DIV17, with GB4, in the test with ICS, in the test on PAD and in the test on TAB109 was “inactive” each time. For the same compound, in the test on W2, the Potency entry is “inactive”. Moreover, in test [2], the outcome was inactive.

Regarding `CN(C)[C@H]1C(=O)C(C(=O)NCN2CCCC2)=C(O)[C@]2(O)C(=O)C3=C(O)c4c(O)cccc4[C@@](C)(O)[C@H]3C[C@@H]12`, the compound was called inactive in test [2]. The Potency result in the test with 3D7, in the test on 7G8, in the test on ATS95, in the test on CP192, in the test on CP194 and with CP203 was “inactive” in each case. The Potency entry with CP215, in the test with CP260, with CP266, with CP268, in the test with CP297 and in the test with DIV14 was “inactive” each time. Moreover, the Potency result in the test with DIV17, in the test with GB4, with ICS, in the test on PAD, in the test with TAB109 and with W2 was “inactive” throughout.

On to `NC(=O)OC[C@H](O)COc1ccc(Cl)cc1`, for which the Potency result (in [1]; in the test with 3D7; in the test on 7G8; in the test with ATS95; in the test on CP192; in the test on CP194) was “inactive” each time. The Potency entry in the test on CP203, in the test with CP215, in the test with CP260, in the test with CP266, with CP268 and in the test with CP297 was “inactive” each time. The Potency result with DIV14, with DIV17, in the test on GB4, with ICS, in the test on PAD and in the test on TAB109 was “inactive” each time. For the same compound, in the test with W2, the Potency result was “inactive”. The compound was called inactive in test [2].

For `C[C@@H](C(=O)O)c1cccc(C(=O)c2ccccc2)c1`, the Potency entry in test [1] is “inactive”.

With `CO[C@H]1C[C@@H](O[C@@H]2[C@H](C)[C@H](O[C@@H]3O[C@@H](C)C[C@@H](N(C)C)[C@@H]3O)[C@H](C)C[C@]3(CO3)C(=O)[C@H](C)[C@H](O)[C@H](C)[C@H](C)OC(=O)[C@@H]2C)O[C@@H](C)[C@H]1O`, the Potency entry (in test [1]; in the test on 3D7; in the test with 7G8; in the test with ATS95; in the test on CP192; with CP194) was “inactive” in each case. Moreover, the Potency entry in the test on CP203, in the test with CP215, in the test with CP260, in the test with CP266, with CP268 and with CP297 was “inactive” in each case. Also, the Potency entry in the test on DIV14, with DIV17, in the test on GB4, in the test with ICS, with PAD and with TAB109 was “inactive” each time. In the test on W2, the Potency result was “inactive”. For the same compound, in test [2], the call was inactive.

On to `CN(N=O)C(=O)N[C@H]1[C@@H](O)[C@H](O)[C@H](CO)O[C@@H]1O`, for which the Potency entry (in test [1]; in the test on 3D7; in the test with 7G8; in the test with ATS95; with CP192; in the test with CP194) was “inactive” in each case. For the same compound, the Potency entry with CP203, in the test on CP215, with CP260, in the test with CP266, in the test with CP268 and in the test with CP297 was “inactive” in each case. The Potency result in the test with DIV14, in the test on DIV17, in the test with GB4, with ICS, in the test on PAD and in the test with TAB109 was “inactive” each time. Moreover, the Potency entry with W2 is “inactive”.

For the compound `C[C@@H](CN(C)C)CN1c2ccccc2CCc2ccccc21`, the Potency result (in test [1]; in the test with 3D7; in the test with ATS95; in the test on CP192; in the test on CP260; with CP266) was “inactive” each time. Moreover, the Potency entry in the test on CP268, with CP297, in the test on PAD and in the test on TAB109 was “inactive” throughout. The result in test [2] was inactive.

With `O=c1[nH]c(=O)n([C@@H]2C[C@H](O)[C@H](CO)O2)cc1I`, the Potency in [1] was 2.45 µM (active). Besides, the outcome in test [2] was inactive. Besides, the Potency entry in the test with 3D7, with 7G8, with ATS95, with CP192, with CP194 and in the test on CP203 was “inactive” each time. Also, the Potency result in the test with CP215, in the test with CP260, with CP266, in the test with CP268, in the test with CP297 and with DIV14 was “inactive” each time. Besides, the Potency entry with DIV17, in the test on GB4, in the test with ICS, with PAD, in the test on TAB109 and in the test with W2 was “inactive” each time.

In the case of `CN[C@@H]1[C@H](O[C@@H]2O[C@H](CO)[C@@H](N)[C@H](O)[C@@H]2O)O[C@H]2C[C@@H](N)[C@@H](O[C@H]3[C@@H](O)[C@H](O)[C@H](N)C[C@@H]3N)O[C@H]2[C@H]1O`, the Potency entry (in test [1]; in the test on 3D7; in the test on 7G8; in the test on ATS95; in the test with CP194; with CP203) was “inactive” each time. Besides, the Potency entry in the test with CP215, in the test on CP260, in the test on CP266, in the test with CP268, in the test on CP297 and in the test with DIV14 was “inactive” in each case. Also, the Potency result in the test with DIV17, in the test on GB4, with ICS, in the test with PAD, in the test with TAB109 and with W2 was “inactive” each time.

Turning to `CCN(CC)CC#CCOC(=O)[C@@](O)(c1ccccc1)C1CCCCC1`, the Potency entry (in test [1]; in the test on CP192; in the test on CP203; with CP215; in the test with CP266) was “inactive” each time. In addition, the outcome in test [2] was inactive. The Potency in the test with 7G8 was 8.91 µM (active); with DIV14, 7.57 µM (active); with DIV17 it was 4.78 µM (active); in the test with W2, 5.36 µM (active).

In the case of `C[n+]1ccccc1/C=N\O`, the Potency entry (in test [1]; in the test on 3D7; in the test on 7G8; with ATS95; in the test on CP192; with CP194) was “inactive” each time. Further, the Potency result in the test with CP203, in the test on CP215, with CP260, in the test with CP266, in the test on CP268 and with CP297 was “inactive” in each case. Further, the Potency entry in the test with DIV14, in the test on DIV17, in the test with GB4, in the test on ICS, in the test on PAD and in the test with TAB109 was “inactive” each time. Further, in the test with W2, the Potency result is “inactive”. Moreover, the result in test [2] was inactive.

For the compound `CC(=O)N(CC(O)CN(C(C)=O)c1c(I)c(C(=O)NC[C@@H](O)CO)c(I)c(C(=O)NC[C@@H](O)CO)c1I)c1c(I)c(C(=O)NC[C@@H](O)CO)c(I)c(C(=O)NC[C@@H](O)CO)c1I`, the compound was called inactive in test [2]. In addition, the Potency entry with 3D7, in the test on 7G8, in the test on ATS95, in the test on CP192, in the test with CP194 and in the test with CP203 was “inactive” throughout. Besides, the Potency result with CP215, with CP260, in the test with CP266, in the test with CP268, in the test on CP297 and with DIV17 was “inactive” in each case. The Potency result in the test on GB4, with ICS, in the test on PAD and in the test with TAB109 was “inactive” throughout.

On to `NS(=O)(=O)c1cc([C@@]2(O)NC(=O)c3ccccc32)ccc1Cl`, for which the Potency result (in [1]; in the test with 3D7; with 7G8; in the test with ATS95; in the test on CP192; in the test on CP194) was “inactive” throughout. The Potency entry with CP203, in the test on CP215, in the test on CP260, in the test with CP268, with CP297 and in the test on DIV14 was “inactive” each time. Moreover, the Potency result in the test on DIV17, in the test on GB4, in the test on ICS, with PAD, in the test on TAB109 and in the test with W2 was “inactive” each time. Further, the outcome in test [2] was inactive.
